Composite z-score and z-score data for 16 molecules are collected here from PubChem BioAssay.

Activity calls are given as the source filed them.

Assay [1] in a line: anti-His antibody binders, primary screen, artefact control for SMM control protein annotation, biochemical, small-molecule microarray, 635 nm fluorescence (AID 1128).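 Note: score merges feature fluorescence with signal-to-noise for each printed compound spot.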 Conditions: anti-His Alexa647 antibody binding, higher = more signal.
Assay [2] deals with Human papillomavirus type 1a E7 protein (residues 1-88). Nature of the assay: HPV1a E7 small-molecule binders, primary screen, biochemical, small-molecule microarray, residues 1-88, 635 nm (AID 1129). Conditions: small-molecule microarray binding, fluorescence 635 nm; higher = more signal.
The target of assay [3] is Focal adhesion kinase 1 (Homo sapiens) (UniProt Q05397). In words: small-molecule microarray binders of FAK, primary screen, biochemical, 635/667 nm fluorescence, BSA, DTT (AID 1130).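 Note: composite of spot emission at 667 nm and signal to noise over triplicate slides.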 Conditions: PTK2 binding, 635 nm fluorescence, higher = more signal.
The test system of assay [4] is Fibrinogen (Alexa647-labelled). In words: fibrinogen binders on compound microarrays, profiling panel, artefact control for SMM control-protein annotation, biochemical, small-molecule microarray, 635/667 nm fluorescence (AID 1131).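 Note: z-score merges 667 nm fluorescence with per-spot signal-to-noise over triplicate slides.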 Conditions: fibrinogen-A647 binding fluorescence, higher = more signal.
In assay [5] the target is Follistatin (Homo sapiens) (UniProt P19883). In words: follistatin binders on small-molecule microarrays, primary screen, biochemical, small-molecule microarray, 635/667 nm fluorescence (AID 1132). Conditions: FST binding, 635 nm fluorescence, higher = more signal.
In assay [6] the target is Fibroblast growth factor 2 (Homo sapiens) (UniProt P09038). In words: FGF2 binders on small-molecule microarrays, primary screen, biochemical, small-molecule microarray, 635/667 nm fluorescence (AID 1133). Conditions: small-molecule microarray binding, FGF2, fluorescence 635/667; higher = more signal.
Assay [7] is described as follows: mitochondrial membrane potential change in A549 cells, profiling panel, cell-based, JC-1 fluorescence, basal, 24 h, 100 nL (AID 1138).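 Note: A549 lung adenocarcinoma cells under basal conditions with no added stimulus; test concentration not given here.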 Conditions: higher = more signal.
For assay [8], the system named is Lefty1. Nature of the assay: Lefty1 binders on small-molecule microarrays, primary screen, biochemical, small-molecule microarray, 635/667 nm fluorescence (AID 1139). Particulars: small-molecule microarray binding, fluorescence 635/667; higher = more signal.
For assay [9], the system named is wheat germ agglutinin (Triticum aestivum), Alexa647-labelled. Nature of the assay: wheat germ agglutinin binders on compound microarrays, profiling panel, artefact control for SMM control-protein annotation, biochemical, small-molecule microarray, 635/667 nm fluorescence (AID 1140).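 Note: score merges 667 nm feature emission with signal to noise over triplicate slides.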 Particulars: WGA-A647 binding, 635 nm fluorescence, higher = more signal.
Assay [10] addresses Luciferin 4-monooxygenase (Photinus pyralis) (UniProt P08659). Nature of the assay: firefly luciferase enzyme inhibitors, primary screen, biochemical, luminescence, purified enzyme, 2006 set (AID 1141).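 Note: cell-free assay with purified firefly luciferase at 100 ng per well in PBS; test concentration not given here.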 Particulars: SteadyGlo luminescence, 30 min, higher = more signal, called active from +8 up or from −8 down.

Chain of Follistatin (Homo sapiens) (P19883 whole entry, looked up): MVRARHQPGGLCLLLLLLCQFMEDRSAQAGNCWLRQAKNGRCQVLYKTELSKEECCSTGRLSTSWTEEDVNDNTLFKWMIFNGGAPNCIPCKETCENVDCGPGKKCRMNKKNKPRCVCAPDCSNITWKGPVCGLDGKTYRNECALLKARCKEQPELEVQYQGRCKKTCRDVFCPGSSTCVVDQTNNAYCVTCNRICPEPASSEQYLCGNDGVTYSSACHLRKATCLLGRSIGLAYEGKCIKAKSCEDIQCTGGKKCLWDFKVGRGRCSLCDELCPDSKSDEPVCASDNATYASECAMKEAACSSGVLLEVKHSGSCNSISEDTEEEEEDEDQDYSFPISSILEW
Chain of Focal adhesion kinase 1 (Homo sapiens) (Q05397 whole entry, looked up): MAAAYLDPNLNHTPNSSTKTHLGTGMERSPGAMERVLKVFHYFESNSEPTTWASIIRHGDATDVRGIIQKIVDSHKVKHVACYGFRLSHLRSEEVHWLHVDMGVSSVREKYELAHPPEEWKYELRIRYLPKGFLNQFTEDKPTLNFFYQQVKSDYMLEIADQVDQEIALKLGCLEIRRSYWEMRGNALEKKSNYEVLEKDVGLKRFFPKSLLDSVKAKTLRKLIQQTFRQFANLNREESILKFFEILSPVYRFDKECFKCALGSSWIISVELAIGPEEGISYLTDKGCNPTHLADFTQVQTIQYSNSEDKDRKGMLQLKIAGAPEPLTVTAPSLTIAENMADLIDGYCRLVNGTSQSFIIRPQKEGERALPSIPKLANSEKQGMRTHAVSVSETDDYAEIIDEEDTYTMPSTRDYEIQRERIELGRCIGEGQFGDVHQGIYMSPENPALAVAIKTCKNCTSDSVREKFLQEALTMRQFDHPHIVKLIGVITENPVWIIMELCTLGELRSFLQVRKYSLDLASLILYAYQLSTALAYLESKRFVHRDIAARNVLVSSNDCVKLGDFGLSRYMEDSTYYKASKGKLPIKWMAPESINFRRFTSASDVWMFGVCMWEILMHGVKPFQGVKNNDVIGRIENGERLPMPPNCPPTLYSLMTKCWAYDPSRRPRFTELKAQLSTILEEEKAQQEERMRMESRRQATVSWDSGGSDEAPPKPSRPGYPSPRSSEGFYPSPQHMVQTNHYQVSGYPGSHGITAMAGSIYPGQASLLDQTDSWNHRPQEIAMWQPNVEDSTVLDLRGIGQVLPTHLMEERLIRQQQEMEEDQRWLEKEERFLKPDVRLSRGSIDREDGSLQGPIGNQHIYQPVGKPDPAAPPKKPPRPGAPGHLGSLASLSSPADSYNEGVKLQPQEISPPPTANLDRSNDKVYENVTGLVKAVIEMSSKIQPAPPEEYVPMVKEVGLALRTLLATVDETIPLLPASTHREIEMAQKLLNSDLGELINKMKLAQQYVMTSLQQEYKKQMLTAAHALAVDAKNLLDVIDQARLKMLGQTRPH
Chain of Luciferin 4-monooxygenase (Photinus pyralis) (P08659 whole entry, looked up): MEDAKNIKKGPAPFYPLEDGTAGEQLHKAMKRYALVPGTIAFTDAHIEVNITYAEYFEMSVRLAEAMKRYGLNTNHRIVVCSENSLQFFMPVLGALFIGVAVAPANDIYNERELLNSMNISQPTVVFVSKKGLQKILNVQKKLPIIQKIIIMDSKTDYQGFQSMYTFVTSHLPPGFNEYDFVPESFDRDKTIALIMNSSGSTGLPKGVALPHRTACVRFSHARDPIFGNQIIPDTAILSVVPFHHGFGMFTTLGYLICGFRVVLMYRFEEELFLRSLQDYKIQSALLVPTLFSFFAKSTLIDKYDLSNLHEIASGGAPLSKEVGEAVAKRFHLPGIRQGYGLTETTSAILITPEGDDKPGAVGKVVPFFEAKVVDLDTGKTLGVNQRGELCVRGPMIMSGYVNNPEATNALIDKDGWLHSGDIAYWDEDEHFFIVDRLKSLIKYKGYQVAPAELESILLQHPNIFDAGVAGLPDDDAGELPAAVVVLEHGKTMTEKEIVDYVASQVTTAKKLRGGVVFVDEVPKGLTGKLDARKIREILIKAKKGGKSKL
Chain of Fibroblast growth factor 2 (Homo sapiens) (P09038 whole entry, looked up): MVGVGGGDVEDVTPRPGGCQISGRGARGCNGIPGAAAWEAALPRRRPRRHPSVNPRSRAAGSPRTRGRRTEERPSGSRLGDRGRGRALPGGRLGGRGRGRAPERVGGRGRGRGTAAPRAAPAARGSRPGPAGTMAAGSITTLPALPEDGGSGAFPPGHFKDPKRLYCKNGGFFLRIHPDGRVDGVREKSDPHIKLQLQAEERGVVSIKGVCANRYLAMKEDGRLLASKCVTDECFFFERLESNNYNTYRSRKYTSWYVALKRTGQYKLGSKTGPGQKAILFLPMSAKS

For `C=CCC(OC(C)=O)[C@@H]1[C@@H](N(Cc2ccc(-c3ccccc3)cc2)C(=O)Cc2ccc(OC)cc2)c2cc(OCCCO)ccc2N1C(=O)Cc1ccc(OC)cc1` (stereo not given in full), the composite z-score was 0.271 in assay [1]; 0.0716 in assay [2]; 1.78 in [3]; 0.513 in [4]; 0.7 in assay [5]; 0.0471 in assay [6]. Moreover, the composite z-score in assay [8] was 0.161; in assay [9] it was 0.365. Moreover, the values for the z-score in assay [7] and in assay [10] were 0.462 and 0.355 (inactive), respectively.
As to `COC(=O)[C@@]1(Cc2ccc(OC)cc2)[C@@H]2[C@@H](CC(=O)[C@H]2CC(=O)C(=O)N(C)C)CN1C(=O)c1ccccc1`, the composite z-score in assay [1] was determined as 2.06; in [2], 1.24; in assay [3], 0.462; in assay [4] it was 1; in [5], 0.594; in [6], 0.153. Besides, the composite z-score in [8] was -0.477; in assay [9], 1.34. Moreover, the z-score was 0.257 in assay [7] and -0.273 (inactive) in assay [10].
For `CC(C)c1ccc(NN2C(C(O)C3CCCCC3)C=CC3C(=O)N(c4ccccc4)C(=O)C32)cc1` (stereo not given), the composite z-score amounted to 1.04 in [1]; 1.21 in [2]; 0.401 in assay [3]; 0.987 in assay [4]; 0.946 in assay [5]; 0.66 in assay [6]. The composite z-score in [8] worked out at 1.29; in [9], 1.27. Besides, the z-score in [7] was 0.257; in assay [10] it was -1.36 (inactive).
As to `CC(C)C(=C=CC[C@H](O)c1cccc(OCCO)c1)C[C@H](O)c1ccccn1`, the composite z-score in assay [1] was 0.474; in assay [2] it was 0.534; in assay [3], 0.0358; in assay [4] it was -1.37; in assay [5], 0.972; in assay [6], 0.236. For the same molecule, the composite z-score in assay [8] was 0.788; in [9] it was 0.641. Further, the z-score in [7] is 0.717; in assay [10], -0.147 (inactive).
On to `CN(C)CCCCCCNC(=O)[C@@H]1C[C@@H]2C(=O)N[C@@H](CCCC[N+](C)(C)C)C(=O)N2[C@@H]1c1cccc(OCCO)c1`, for which the composite z-score in [1] is 2.34; in [2], 0.13; in [3] it was -0.159; in assay [4], 0.104; in assay [5], 0.704; in [6], 0.645. Also, the figures for the composite z-score in assay [8] and in assay [9] were -0.601 and 0.853, respectively. Further, the z-score is 0.417 in assay [7] and -2.44 (inactive) in [10].
As for `[N-]=[N+]=Nc1ccccc1C[C@@]1(C(=O)NCC(O)CO)N=C(c2ccc(OCCCO)cc2)O[C@@H]1c1ccccc1N=[N+]=[N-]` (stereo not given in full), the composite z-score in assay [1] is 1.85; in [2], 1.18; in [3], 1.03; in assay [4], 0.79; in assay [5], 0.14; in assay [6] it was -0.491. The composite z-score in assay [8] is -0.19; in assay [9] it was 1.13. Moreover, the z-score was -2.28 in [7] and -4.27 (inactive) in assay [10].
Turning to `C=C(CCCC)C(=O)CC[C@@H](OC(C)=O)c1ccc(OCCO)cc1`, the composite z-score in [1] is 1.51; in [2] it was -0.161; in [3], -0.162; in [4] it was -0.134; in [5], 1.46; in assay [6], 1.4. Also, the composite z-score in assay [8] was 1.69; in assay [9], -0.578. For the same molecule, the z-score is -0.275 in [7] and -1.4 (inactive) in assay [10].
For the molecule `COC(=O)[C@@]1(Cc2ccc(F)cc2)[C@H]2c3cc(C(=O)N(C)C)n(Cc4cccc5ccccc45)c3C[C@H]2CN1C(=O)c1ccccc1`, the composite z-score in assay [1] is 0.497; in [2] it was 1.11; in [3], 0.705; in [4], 0.338; in assay [5] it was 0.137; in assay [6] it was -0.617. In addition, the values for the composite z-score in assay [8] and in assay [9] were -0.446 and 0.115, respectively. Also, the z-score was 0.319 in assay [7] and 4.74 (inactive) in assay [10].
With `COCCCNC(=O)[C@@]1(Cc2ccccc2I)c2ccccc2C(=O)N(Cc2ccccc2OC)[C@H]1c1ccc(CO)cc1`, the composite z-score in assay [1] is 3.03; in [2], 1.18; in [3], 0.0958; in assay [4], 0.198; in assay [5], -0.268; in assay [6], -0.39. In addition, the figures for the composite z-score in assay [8] and in assay [9] were -1.26 and 0.214, respectively. For the same molecule, the values for the z-score in assay [7] and in assay [10] were 1.93 and -0.773 (inactive), respectively.
Turning to `COc1ccc(-c2cc3c(c(CCc4ccccc4)n2)[Si](C(C)C)(C(C)C)O[C@H]3c2ccccc2)cn1`, the composite z-score in [1] was -0.0334; in [2] it was -0.547; in assay [3] it was 0.16; in assay [4], 0.285; in [5], 0.432; in [6], 0.0958. Besides, the composite z-score in [8] stood at 0.169; in assay [9] it was 0.0926. Moreover, the values for the z-score in assay [7] and in assay [10] were 0.412 and -0.315 (inactive), respectively.
On to `O=C(NCCN1CCOCC1)[C@@H]1c2ccccc2C(=O)N(CC23CC4CC(CC(C4)C2)C3)[C@H]1c1ccc(CO)cc1`, for which the composite z-score in assay [1] was 2.06; in assay [2], 1.25; in assay [3], 0.211; in assay [4], 0.962; in assay [5], 0.99; in assay [6], 0.424. In addition, the results for the composite z-score in assay [8] and in assay [9] were 0.357 and 1.17, respectively. For the same molecule, the values for the z-score in [7] and in assay [10] were 1.26 and 0.733 (inactive), respectively.
With `O=C1c2ccccc2[C@@]2(Cc3ccccc3N(CC(F)(F)F)C2=O)[C@H](c2ccc(CO)cc2)N1Cc1ccccc1`, the composite z-score in assay [1] is -0.713; in assay [2], -0.404; in [3], -0.282; in assay [4], -0.243; in assay [5], 0.932; in [6], 1.4. The composite z-score was 0.759 in assay [8] and 0.0111 in [9]. The figures for the z-score in assay [7] and in assay [10] were -0.772 and 0.746 (inactive), respectively.
On to `CCCNC(=O)[C@@]1(Sc2ccc(C)cc2)CC(=O)N(Cc2cc(C(F)(F)F)cc(C(F)(F)F)c2)[C@@H]1c1ccc(CO)cc1`, for which the composite z-score in [1] is 2.59; in assay [2], -0.0696; in [3] it was -0.251; in [4] it was -0.452; in assay [5], -0.245; in [6], -0.375. The composite z-score is -0.675 in assay [8] and -0.037 in [9]. For the same molecule, the z-score is -0.328 in assay [7] and -0.297 (inactive) in assay [10].
`C=CCNC(=O)[C@@H]1[C@H]2C(=O)O[C@H](c3ccccc3)[C@H](c3ccccc3)N2[C@H](c2ccc(O)cc2)[C@@]12C(=O)Nc1ccc(C#CC3=CCCCC3)cc12`: the composite z-score came out at 0.844 in assay [1]; 1.18 in assay [2]; 0.721 in assay [3]; 0.668 in assay [4]; 1.24 in [5]; 0.494 in assay [6]. For the same molecule, the composite z-score in [8] turned out to be 1.43; in assay [9], 1.06. For the same molecule, the z-score in assay [7] is 0.22; in assay [10] it was -0.806 (inactive).
As to `CC(C)C[C@H]1NC(=O)CNC(=O)[C@@]23C(=O)N[C@@H](Cc4ccccc4)C2[C@H](C)[C@@]2(C)O[C@H]2C3/C=C/C/C=C\CNC1=O` (stereo not given in full), the composite z-score in assay [1] is 0.0845; in [2], 0.0956; in [3] it was -0.419; in assay [4], -0.304; in assay [5], 0.67; in assay [6], 0.0369. The results for the composite z-score in assay [8] and in assay [9] were 0.438 and 0.813, respectively. Further, the z-score was -0.0605 in assay [7] and 0.151 (inactive) in assay [10].
As for `C[C@]1(C(=O)NC2CC2)c2ccccc2C(=O)N(Cc2cc(F)cc(C(F)(F)F)c2)[C@H]1c1ccc(CO)cc1`, the composite z-score in [1] was 1.26; in assay [2], -0.0534; in assay [3] it was -0.695; in [4] it was -0.331; in [5], 0.719; in assay [6] it was -0.785. Further, the composite z-score in [8] is 0.0495; in [9], -0.692. For the same molecule, the z-score in assay [7] was -0.057; in assay [10], 0.851 (inactive).
